Laboratory results as given in PubChem BioAssay (NCI).
This is part of a sample that, as a whole, favours compounds with a hit. Of some 83,000 tested, about 20% had one in any assay.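 For each line, cells grew in 96-well plates with the test compound present at a single concentration for 48 hours.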 Values without a mark were called inactive. Active and inactive are the calls of the source. How the source made its calls: active means growth percent below 10; inactive means the rest.

How the values were obtained:
Assay in all cases: NCI-60 one-dose screen, 48 h (100 = growth as untreated, 0 = no growth, -100 = all killed)
Settings in all cases: 10 µM unless noted
[1] = test system: SR leukemia
[2] = test system: RPMI-8226 leukemia
[3] = test system: OVCAR-8 ovarian
[4] = test system: OVCAR-5 ovarian
[5] = test system: OVCAR-4 ovarian
[6] = test system: SK-OV-3 ovarian
[7] = test system: IGROV1 ovarian
[8] = test system: OVCAR-3 ovarian
[9] = test system: HS 578T breast
[10] = test system: NCI/ADR-RES ovarian

Row | SMILES | growth [1] | growth [2] | growth [3] | growth [4] | growth [5] | growth [6] | growth [7] | growth [8] | growth [9] | growth [10]
1 | C=C(C)[C@@H]1CC[C@]2(C(=O)N3CCN(C)CC3)CC[C@]3(C)[C@H](CC[C@@H]4[C@@]5(C)C/C(=C/c6ccc(C(F)(F)F)cc6)C(=O)C(C)(C)[C@@H]5CC[C@]43C)[C@@H]12 | 76.9% | 86.1% | 97.4% | 94.9% | 103% | 101% | 102% | 103% | 99.4% | 96.8%
2 | O=S(=O)(NCCNc1cc(-c2cn(-c3ccccc3)nc2-c2cccc(O)c2)ccn1)c1ccc(Cl)cc1 | 2.36% (active) | 12.8% | 31% | 63.4% | 38.2% | 53.5% | 44.4% | 43.2% | 21.2% | 29.1%
3 | Cc1c(C)c2c(c(C)c1NC(=O)CCCCCCC(=O)O)CCC(C)(CCCC(C)CCCC(C)CCCC(C)C)O2 (stereo not given) | 6.23% (active) | 69% | 69.1% | 121% | 58.5% | 99.3% | 89.8% | 65.5% | 101% | 77.3%
4 | C[C@@H](Oc1ccc(C(=O)NS(=O)(=O)C(C)(C)C)cc1C(F)(F)F)c1ccc(Oc2ccccc2)cn1 | 29.7% | 71.5% | 41.2% | 86.5% | 67.2% | 69.6% | 37.4% | 8.19% (active) | 4.34% (active) | 66.4%
5 | C#Cc1cccc(NC(=O)C2CCCN(C(=O)CCl)C2)c1 (stereo not given) | 10.9% [8.25 µM] | 64.4% [8.25 µM] | 30.1% [8.25 µM] | 78.8% [8.25 µM] | 68.9% [8.25 µM] | 89.8% [8.25 µM] | -72% [8.25 µM] (active) | 5.16% [8.25 µM] (active) | 85.6% [8.25 µM] | 93.2% [8.25 µM]
6 | O=S(=O)(NCCNc1cc(-c2cn(-c3ccccc3)nc2-c2cccc(O)c2)ccn1)c1ccccc1 | 11.7% | 32.7% | 49.8% | 92.1% | 56.3% | 69.5% | 57.1% | 63.3% | 45.2% | 43.9%
7 | Cc1ccc(S(=O)(=O)Nc2ccc(-c3cc(-c4cccc(F)c4)c(C#N)c(N)n3)cc2)cc1 | 8.01% (active) | -3.27% (active) | 7.02% (active) | 45.5% | -63.4% (active) | 71.8% | -66.3% (active) | -79.4% (active) | 31.4% | 41%
8 | C=C1CC[C@@H](C(=O)OC)Cc2nc(C)ccc21 | 95.7% | 100% | 102% | 98.4% | 103% | 109% | 107% | 119% | 107% | 98.5%
9 | COc1cc(/C=C2\C(=O)N(CC(O)COc3cc(O)c4c(=O)cc(-c5ccccc5)oc4c3)c3ccccc32)cc(OC)c1O (stereo not given) | 45.9% | 57.9% | 77% | 113% | 78.7% | 111% | 51.3% | 69.5% | 85.1% | 87.5%
10 | Cc1ccc(/C=C(\C#N)c2cc3ccccc3n2C)cc1 | 25.2% | 14% | 38.9% | 38.7% | 61% | 67.8% | 30.5% | -12.6% (active) | 34.1% | -2.11% (active)
11 | Cc1cc(Cl)c2c(N(C)C)cccc2n1 | 75% | 104% | 94.5% | 119% | 108% | 92.4% | 88.2% | 100% | 136% | 106%
12 | Nc1c2c(nc3ccc(Br)cc13)CC(c1ccccc1)CC2=O (stereo not given) | 27.1% | 17.8% | 44.7% | 49.2% | 68.7% | 63.6% | 36.7% | 14.7% | 30.9% | 11%
13 | CC1(C)C(=O)/C(=C\c2ccccn2)C[C@]2(C)[C@H]3CC[C@@H]4[C@@H](C(=O)/C=C/c5ccccn5)CC[C@@]4(C)[C@]3(C)CC[C@@H]12 | 3.7% (active) | -5.71% (active) | 15.5% | -21.7% (active) | -1.54% (active) | 35.1% | -52% (active) | -69% (active) | 15.1% | 0.68% (active)
14 | COc1cnc2c(c1)C(=O)c1c-2n(CCCNCCN2CCOCC2)c(=O)c2cc([N+](=O)[O-])ccc12 | -0.128% (active) | -14.5% (active) | 2.29% (active) | 15.3% | -13.5% (active) | -12.9% (active) | 15.6% | -25.9% (active) | 26.7% | 7.12% (active)
15 | CSc1ccc(N(C)c2nc(C)nc3c2CCC3)cc1 | 1.95% (active) | 23.5% | 12% | 33.2% | 38.2% | 19.5% | 31.3% | 5.43% (active) | 29.8% | 8.05% (active)
16 | O=C(Nc1ccc(/C=C2\SC(=O)N(Cc3ccc(OC(F)(F)F)cc3)C2=O)cc1)c1ccc(Cl)c([N+](=O)[O-])c1 | -0.106% (active) | -11.2% (active) | 87.5% | 85.5% | 31.4% | 93.7% | 79.9% | 48.2% | 72.1% | 73.6%
17 | COc1cc(-c2c(C#N)c(-c3cccs3)nc3c2c(-c2ccccc2)nn3-c2ccccc2)ccc1O | 60.5% | 94.3% | 84.2% | 95.4% | 83.5% | 82.7% | 91.3% | 101% | 78.6% | 88.9%
18 | CC(C)=CCC[C@](C)(O)[C@H]1CC[C@]2(C)[C@@H]1CC[C@@H]1[C@@]3(C)C/C(=C/c4cccc([N+](=O)[O-])c4)C(=O)C(C)(C)[C@@H]3CC[C@]12C | 72.7% | 59.9% | 77.5% | 94.1% | 82.5% | 109% | 107% | 89.7% | 93.3% | 101%
19 | c1cnc2[nH]cc(-c3csc(-c4cn(CCCN5CCCCC5)c5ccccc45)n3)c2c1 | -31.4% (active) | -26.8% (active) | 69.7% | 92.5% | 75.7% | 94.2% | 34.6% | 60.4% | 73.3% | 68.1%
20 | CCOC(=O)C/C(=C\c1ccccc1)C(C)=O | 96.7% | 95% | 90.9% | 108% | 112% | 75.1% | 109% | 107% | 108% | 110%
21 | Cc1cc2nc3c4cc(O)ccc4n(CCN(C)C)c3nc2cc1C | 8.05% (active) | -11.2% (active) | -18.6% (active) | -11.6% (active) | 4.91% (active) | -2.47% (active) | -26.4% (active) | 3.66% (active) | 14.1% | -40.2% (active)
